Results taken from PubChem BioAssay AID1159580 (chemical genetic matrix, 2015).
In all, about 5,500 compounds went through this assay and about 2,000 (36%) were called active. About 18% were inconclusive and are not listed. Cut-off read from the data, not from the text of the source: active = normalized growth mostly below about 0.91 (no sharp cut-off); inconclusive = no clear call, values can overlap the other calls; inactive = mostly above about 0.92. The list shows a part of the results.

Assay: chemical genetic growth profiling, strain panel (AID 1159580);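 note: tested at 20 µM; growth read once vehicle control cultures reached saturation at 30 °C; 1 = growth at the plate median or of vehicle wells; lower values mean less growth of the strain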
Conditions: growth OD
[1] = S. cerevisiae deletion strains, locus YJR075W, strain HOC1, hits give low values
[2] = S. cerevisiae deletion strains, locus YMR307W, strain GAS1, hits give low values
[3] = S. cerevisiae deletion strains, locus YDL101C, strain DUN1, hits give low values
[4] = S. cerevisiae deletion strains, locus YHR030C, strain SLT2, hits give low values
[5] = S. cerevisiae deletion strains, locus YJL095W, strain BCK1, hits give low values
[6] = S. cerevisiae deletion strains, locus YOR061W, strain CKA2, hits give low values

Measured: normalized growth

O=[N+]([O-])c1ccc(CSc2ncnc3c2ncn3[C@@H]2O[C@H](CO)[C@H](O)C2O)cc1 (stereo partly drawn)
inactive: S. cerevisiae deletion strains, locus YAL013W, strain DEP1, hits give low values 1.01 | S. cerevisiae deletion strains, locus YAL040C, strain CLN3, hits give low values 1.01 | S. cerevisiae deletion strains, locus YCL061C, strain MRC1 (second series), hits give low values 1.01 | S. cerevisiae deletion strains, locus YDR363W, strain ESC2, hits give low values 1.01 | S. cerevisiae deletion strains, locus YER002W, strain NOP16, hits give low values 0.997 | [1] 1.01 | [2] 0.996 | S. cerevisiae deletion strains, locus YNL175C, strain NOP13, hits give low values 1.01 | S. cerevisiae deletion strains, locus YNL197C, strain WHI3, hits give low values 1.01 | S. cerevisiae deletion strains, locus YNL224C, strain SQS1, hits give low values 1 | S. cerevisiae deletion strains, locus YNL322C, strain KRE1, hits give low values 1.01 | S. cerevisiae deletion strains, locus YOR083W, strain WHI5 (second series), hits give low values 0.992 | S. cerevisiae deletion strains, locus YPL055C, strain LGE1, hits give low values 1.01 | S. cerevisiae deletion strains, locus YPL241C, strain CIN2, hits give low values 1.01

CC1(C)C(O)CC(O)C2(C)C1CC(=O)C1(C)C2CCC2(C)C(C(=O)O)OC(=O)C3OC321 (stereo not drawn)
inactive: S. cerevisiae deletion strains, locus YBR021W, strain FUR4, hits give low values 1.01 | S. cerevisiae deletion strains, locus YBR229C, strain ROT2, hits give low values 1.01 | S. cerevisiae deletion strains, locus YCL029C, strain bik1, hits give low values 0.996 | S. cerevisiae deletion strains, locus YDL035C, strain GPR1, hits give low values 1.01 | S. cerevisiae deletion strains, locus YDL074C, strain BRE1, hits give low values 1 | [3] 1.01 | S. cerevisiae deletion strains, locus YDL185W, strain tfp1, hits give low values 0.984 | S. cerevisiae deletion strains, locus YDL192W, strain arf1, hits give low values 1 | S. cerevisiae deletion strains, locus YDR101C, strain arx1, hits give low values 1 | S. cerevisiae deletion strains, locus YDR150W, strain NUM1, hits give low values 1.02 | S. cerevisiae deletion strains, locus YDR162C, strain NBP2, hits give low values 1.03 | S. cerevisiae deletion strains, locus YDR318W, strain mcm21, hits give low values 1 | S. cerevisiae deletion strains, locus YDR388W, hits give low values 1 | S. cerevisiae deletion strains, locus YDR502C, strain sam2, hits give low values 1.02 | S. cerevisiae deletion strains, locus YEL061C, strain CIN8, hits give low values 1 | S. cerevisiae deletion strains, locus YER110C, hits give low values 0.995 | S. cerevisiae deletion strains, locus YER155C, strain BEM2, hits give low values 1.01 | S. cerevisiae deletion strains, locus YER167W, strain BCK2, hits give low values 1.01 | S. cerevisiae deletion strains, locus YGL078C, strain dbp3, hits give low values 0.996 | S. cerevisiae deletion strains, locus YGL086W, strain mad1, hits give low values 1.01 | S. cerevisiae deletion strains, locus YGL248W, strain PDE1, hits give low values 1.01 | S. cerevisiae deletion strains, locus YGR135W, strain pre9, hits give low values 1.01 | S. cerevisiae deletion strains, locus YGR229C, strain SMI1, hits give low values 1.01 | S. cerevisiae deletion strains, locus YGR252W, strain gcn5, hits give low values 0.974 | [4] 1.01 | S. cerevisiae deletion strains, locus YHR079C, strain IRE1 (second series), hits give low values 0.994 | S. cerevisiae deletion strains, locus YHR094C, strain hxt1, hits give low values 1.01 | S. cerevisiae deletion strains, locus YHR129C, strain ARP1, hits give low values 1.01 | S. cerevisiae deletion strains, locus YHR200W, strain rpn10, hits give low values 1 | S. cerevisiae deletion strains, locus YIL066C, strain RNR3, hits give low values 1.02 | S. cerevisiae deletion strains, locus YIL073C, strain SPO22, hits give low values 1.03 | S. cerevisiae deletion strains, locus YIL125W, strain kgd1, hits give low values 0.994 | S. cerevisiae deletion strains, locus YIR030C, strain dcg1, hits give low values 0.999 | [5] 1.02 | S. cerevisiae deletion strains, locus YJL134W, strain LCB3, hits give low values 1.01 | S. cerevisiae deletion strains, locus YJL168C, strain set2, hits give low values 0.985 | S. cerevisiae deletion strains, locus YJL187C, strain SWE1 (second series), hits give low values 1.01 | S. cerevisiae deletion strains, locus YJR043C, strain POL32, hits give low values 1.02 | [1] 1.01 | S. cerevisiae deletion strains, locus YKL009W, strain mrt4, hits give low values 0.986 | S. cerevisiae deletion strains, locus YKL068W, hits give low values 1 | S. cerevisiae deletion strains, locus YKL085W, strain MDH1 (second series), hits give low values 1 | S. cerevisiae deletion strains, locus YKL085W, strain MDH1, hits give low values 1 | S. cerevisiae deletion strains, locus YKR001C, strain vps1, hits give low values 0.99 | S. cerevisiae deletion strains, locus YLR039C, strain RIC1, hits give low values 1.03 | S. cerevisiae deletion strains, locus YLR058C, strain SHM2, hits give low values 1.01 | S. cerevisiae deletion strains, locus YLR102C, strain apc9, hits give low values 0.998 | S. cerevisiae deletion strains, locus YLR262C, strain YPT6, hits give low values 1 | S. cerevisiae deletion strains, locus YLR268W, strain sec22, hits give low values 1.01 | S. cerevisiae deletion strains, locus YLR330W, strain CHS5, hits give low values 1.01 | S. cerevisiae deletion strains, locus YLR342W, strain FKS1 (second series), hits give low values 1 | S. cerevisiae deletion strains, locus YLR371W, strain rom2, hits give low values 1.01 | S. cerevisiae deletion strains, locus YLR418C, strain cdc73, hits give low values 1 | S. cerevisiae deletion strains, locus YML016C, strain PPZ1, hits give low values 1.01 | S. cerevisiae deletion strains, locus YML032C, strain rad52, hits give low values 1.01 | S. cerevisiae deletion strains, locus YML124C, strain tub3, hits give low values 1 | S. cerevisiae deletion strains, locus YMR078C, strain ctf18, hits give low values 0.984 | S. cerevisiae deletion strains, locus YMR223W, strain ubp8, hits give low values 1.01 | S. cerevisiae deletion strains, locus YMR263W, strain SAP30, hits give low values 1.01 | [2] 0.99 | S. cerevisiae deletion strains, locus YNL067W, strain RPL9B, hits give low values 1.02 | S. cerevisiae deletion strains, locus YNL128W, strain TEP1, hits give low values 1.02 | S. cerevisiae deletion strains, locus YNL153C, strain GIM3, hits give low values 1.01 | S. cerevisiae deletion strains, locus YNL233W, strain BNI4, hits give low values 1 | S. cerevisiae deletion strains, locus YNL250W, strain rad50, hits give low values 0.999 | S. cerevisiae deletion strains, locus YNL271C, strain bni1, hits give low values 0.993 | S. cerevisiae deletion strains, locus YNL298W, strain CLA4, hits give low values 1.01 | S. cerevisiae deletion strains, locus YNL307C, strain MCK1, hits give low values 1 | S. cerevisiae deletion strains, locus YNR052C, strain pop2, hits give low values 0.994 | S. cerevisiae deletion strains, locus YOL012C, strain htz1 0.868 | S. cerevisiae deletion strains, locus YOL147C, strain pex11, hits give low values 0.993 | [6] 1.01 | S. cerevisiae deletion strains, locus YOR069W, strain VPS5, hits give low values 1.01 | S. cerevisiae deletion strains, locus YOR136W, strain idh2, hits give low values 0.997 | S. cerevisiae deletion strains, locus YOR144C, strain elg1, hits give low values 0.992 | S. cerevisiae deletion strains, locus YOR184W, strain ser1, hits give low values 1.03 | S. cerevisiae deletion strains, locus YOR316C, strain cot1, hits give low values 0.995 | S. cerevisiae deletion strains, locus YPR119W, strain clb2, hits give low values 0.989 | S. cerevisiae deletion strains, locus YPR141C, strain kar3, hits give low values 0.999 | S. cerevisiae deletion strains, locus YPR163C, strain tif3, hits give low values 1.01 | S. cerevisiae deletion strains, locus YPR167C, strain met16, hits give low values 0.997 | S. cerevisiae deletion strains, strain wtn01, hits give low values 0.981 | S. cerevisiae strains, strain wild type, hits give low values 1.01

CC(C)c1ccc(N2C=Nc3ccc(C(C)C)cc3C2)cc1
inactive: S. cerevisiae deletion strains, locus YAR019C, strain CDC15, hits give low values 0.998 | S. cerevisiae deletion strains, locus YBL105C, strain PKC1, hits give low values 0.995 | S. cerevisiae deletion strains, locus YBR135W, strain CKS1, hits give low values 0.997 | S. cerevisiae deletion strains, locus YBR136W, strain MEC1, hits give low values 0.995 | S. cerevisiae deletion strains, locus YBR160W, strain CDC28, hits give low values 1 | S. cerevisiae deletion strains, locus YDL017W, strain CDC7, hits give low values 1 | S. cerevisiae deletion strains, locus YDL028C, strain MPS1, hits give low values 1.01 | [3] 1 | S. cerevisiae deletion strains, locus YDL108W, strain KIN28, hits give low values 0.993 | S. cerevisiae deletion strains, locus YDL132W, strain cdc53, hits give low values 0.995 | S. cerevisiae deletion strains, locus YDL214C, strain PRR2, hits give low values 0.971 | S. cerevisiae deletion strains, locus YDR052C, strain DBF4, hits give low values 1 | S. cerevisiae deletion strains, locus YDR054C, strain cdc34, hits give low values 0.992 | S. cerevisiae deletion strains, locus YDR226W, strain ADK1, hits give low values 0.984 | S. cerevisiae deletion strains, locus YDR477W, strain SNF1, hits give low values 0.97 | S. cerevisiae deletion strains, locus YER123W, strain YCK3, hits give low values 0.934 | S. cerevisiae deletion strains, locus YER133W, strain GLC7, hits give low values 0.968 | S. cerevisiae deletion strains, locus YFL009W, strain cdc4, hits give low values 1 | S. cerevisiae deletion strains, locus YFL029C, strain CAK1, hits give low values 1 | S. cerevisiae deletion strains, locus YFR003C, strain YPI1, hits give low values 1 | S. cerevisiae deletion strains, locus YFR019W, strain FAB1, hits give low values 0.942 | S. cerevisiae deletion strains, locus YFR028C, strain CDC14, hits give low values 0.987 | S. cerevisiae deletion strains, locus YGR040W, strain KSS1, hits give low values 0.973 | S. cerevisiae deletion strains, locus YGR052W, strain FMP48, hits give low values 1.09 | S. cerevisiae deletion strains, locus YGR092W, strain DBF2, hits give low values 1.01 | [4] 0.898 | S. cerevisiae deletion strains, locus YHR079C, strain IRE1, hits give low values 0.988 | S. cerevisiae deletion strains, locus YHR082C, strain KSP1, hits give low values 1.04 | S. cerevisiae deletion strains, locus YHR205W, strain SCH9, hits give low values 0.975 | S. cerevisiae deletion strains, locus YIL147C, strain SLN1, hits give low values 1 | [5] 0.953 | S. cerevisiae deletion strains, locus YJL128C, strain PBS2, hits give low values 0.982 | S. cerevisiae deletion strains, locus YJL157C, strain FAR1, hits give low values 0.995 | S. cerevisiae deletion strains, locus YJR016C, strain ILV3, hits give low values 1 | S. cerevisiae deletion strains, locus YJR066W, strain TOR1 (second series), hits give low values 0.972 | S. cerevisiae deletion strains, locus YJR066W, strain TOR1, hits give low values 1 | S. cerevisiae deletion strains, locus YKL048C, strain ELM1, hits give low values 0.995 | S. cerevisiae deletion strains, locus YKL067W, strain YNK1, hits give low values 0.963 | S. cerevisiae deletion strains, locus YKL101W, strain HSL1, hits give low values 0.978 | S. cerevisiae deletion strains, locus YKL193C, strain SDS22, hits give low values 0.997 | S. cerevisiae deletion strains, locus YKL203C, strain TOR2, hits give low values 1.02 | S. cerevisiae deletion strains, locus YLR113W, strain HOG1, hits give low values 0.97 | S. cerevisiae deletion strains, locus YLR133W, strain CKI1, hits give low values 0.98 | S. cerevisiae deletion strains, locus YLR403W, strain SFP1, hits give low values 0.988 | S. cerevisiae deletion strains, locus YML070W, strain DAK1, hits give low values 0.96 | S. cerevisiae deletion strains, locus YMR001C, strain CDC5, hits give low values 1 | S. cerevisiae deletion strains, locus YMR205C, strain PFK2 (second series), hits give low values 0.972 | S. cerevisiae deletion strains, locus YMR277W, strain FCP1, hits give low values 0.989 | S. cerevisiae deletion strains, locus YNL006W, strain LST8, hits give low values 1.01 | S. cerevisiae deletion strains, locus YNL020C, strain ARK1, hits give low values 0.987 | S. cerevisiae deletion strains, locus YNL161W, strain CBK1, hits give low values 1 | S. cerevisiae deletion strains, locus YNL183C, strain NPR1, hits give low values 0.968 | S. cerevisiae deletion strains, locus YNL207W, strain RIO2, hits give low values 1.01 | S. cerevisiae deletion strains, locus YNL222W, strain SSU72, hits give low values 1 | S. cerevisiae deletion strains, locus YNL307C, strain MCK1 (second series), hits give low values 0.957 | S. cerevisiae deletion strains, locus YOL078W, strain AVO1, hits give low values 1 | S. cerevisiae deletion strains, locus YOL136C, strain PFK27, hits give low values 0.964 | [6] 0.999 | S. cerevisiae deletion strains, locus YOR119C, strain RIO1, hits give low values 1.08 | S. cerevisiae deletion strains, locus YOR231W, strain MKK1, hits give low values 0.99 | S. cerevisiae deletion strains, locus YOR329C, strain SCD5, hits give low values 0.998 | S. cerevisiae deletion strains, locus YPL031C, strain PHO85, hits give low values 0.973 | S. cerevisiae deletion strains, locus YPL153C, strain RAD53, hits give low values 0.983 | S. cerevisiae deletion strains, locus YPL204W, strain HRR25, hits give low values 0.949 | S. cerevisiae deletion strains, locus YPL209C, strain IPL1, hits give low values 1 | S. cerevisiae deletion strains, locus YPL256C, strain CLN2, hits give low values 0.97 | S. cerevisiae deletion strains, locus YPR025C, strain CCL1, hits give low values 1 | S. cerevisiae deletion strains, locus YPR106W, strain ISR1, hits give low values 0.998 | S. cerevisiae deletion strains, locus YPR111W, strain DBF20, hits give low values 0.985 | S. cerevisiae deletion strains, strain NNK1, hits give low values 1.01 | S. cerevisiae deletion strains, strain TSCII, hits give low values 1.01
